Compound activity from PubChem.
HPGD inh = HPGD (human) dehydrogenase inhibition; P15428; purified HPGD, NADH fluorescence kinetic, PGE2 substrate; Potency, µM, for the others: at the highest dose activity change, negative = inhibition, most hits filed as inhibitors; 150,000 compounds, 4.3% hits
Target sequence (P15428 whole entry, looked up): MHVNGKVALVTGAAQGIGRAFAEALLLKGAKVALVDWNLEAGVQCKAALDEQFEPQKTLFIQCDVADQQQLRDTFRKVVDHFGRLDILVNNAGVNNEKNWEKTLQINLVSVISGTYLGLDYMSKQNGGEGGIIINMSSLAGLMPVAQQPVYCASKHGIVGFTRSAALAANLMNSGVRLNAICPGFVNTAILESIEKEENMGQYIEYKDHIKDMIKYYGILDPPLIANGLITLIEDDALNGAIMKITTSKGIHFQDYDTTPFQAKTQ
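20 nM HPGD preincubated 15 min at room temperature with compound in 50 mM Tris-HCl pH 8, 0.01% Tween 20. Started with 1 mM NAD+ and 30 uM prostaglandin E2; NADH fluorescence (360/450 nm) read 5 times over 30-s intervals, last minus first.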
Tau ThT inhib = blocks human tau fibril formation measured by thioflavin T; Potency, µM (highest dose often 57.4 µM), inactives show at the top dose activity, negative = inhibition, usual class: inhibitors; AID 1460; recombinant tau K18 P301L, heparin-induced fibrillization, ThT fluorescence; P10636; 270,000 compounds, 2.1% hits; active = well fitted curve in the direction sought with a large enough effect; inconclusive = small, poorly fitted or top-dose-only effect, or another doubt; inactive = no such curve, though single readings can be large; an effect the other way counts as inactive or inconclusive; note: nearly all actives have a fitted effect of over 55% in size
Target sequence (P10636 561-689 P618L limits assumed): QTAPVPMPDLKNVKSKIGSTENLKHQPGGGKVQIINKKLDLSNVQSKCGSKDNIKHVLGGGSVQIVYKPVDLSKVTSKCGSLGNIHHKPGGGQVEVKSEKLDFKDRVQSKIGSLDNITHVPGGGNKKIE
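Recombinant human tau K18 fragment […] carrying P301L, 15 uM unlabeled plus 0.24 uM Alexa 594-labeled, was fibrillized with 20 uM heparin in 100 mM sodium acetate pH 7 for 6 hr at 37 C; 30 uM ThT fluorescence read after 1 hr.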
Tau fluor counter = counter-screen for tau fibril formation inhibitors. tau K18 P301L Alexa594 fluorescence, heparin fibrillization. Potency, µM (doses to about 57.7 µM), for inactives: at the top dose activity change, negative = decrease. 280,000 compounds, 0.93% hits; active = well fitted curve in the direction sought with a large enough effect; inconclusive = small, poorly fitted or top-dose-only effect, or another doubt; inactive = no such curve, though single readings can be large; an effect the other way counts as inactive or inconclusive; note: nearly all actives have a fitted effect of over 55% in size
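Human tau K18 P301L (15 uM unlabeled, 0.24 uM Alexa 594-labeled) in 100 mM sodium acetate pH 7 with 20 uM heparin, 6 hr at 37 C. ThT 30 uM added, 1 hr ambient; Alexa 594 FP and total fluorescence read at 555/632 nm.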
Tau fibril FP = blocks human tau fibril formation measured by polarization; P10636; K18 P301L tau heparin fibrillization, Alexa594 FP, 6 h; Potency, µM (series often up to 57.7 µM), for the others: at the highest dose activity, negative = inhibition, usual class: inhibitors; 280,000 compounds, 0.39% hits; active = well fitted curve in the direction sought with a large enough effect; inconclusive = small, poorly fitted or top-dose-only effect, or another doubt; inactive = no such curve, though single readings can be large; an effect the other way counts as inactive or inconclusive; note: nearly all actives have a fitted effect of over 55% in size
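Heparin (20 uM) drove fibril formation of recombinant tau K18 P301L, 15 uM unlabeled with 0.24 uM Alexa 594 label, for 6 hr at 37 C in 100 mM sodium acetate pH 7. Fluorescence polarization (555/632 nm) read 1 hr after 30 uM ThT.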
ALDH1A1 inh = blocks purified human ALDH1A1 activity; P00352; Purified ALDH1A1, NADH fluorescence, propionaldehyde substrate; Potency, µM (doses to about 75.3 µM), without a hit: at the top dose activity, negative = inhibition, usual class: inhibitors; 220,000 compounds, 7.3% hits;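 note: plate controls were no enzyme wells and a reference inhibitor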
KDM4E inh = blocks human JMJD2E demethylase activity | Potency, µM (series often up to 57.1 µM), inactives show top-dose activity change, negative = inhibition, usual class: inhibitors | 230,000 compounds, 1.6% hits | AID 2147 | JMJD2E catalytic domain, FDH-coupled NADH fluorescence (FDH is formaldehyde dehydrogenase);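 note: 0% = wells with enzyme and -100% = buffer wells without enzyme; nearly all actives have a fitted effect of over 50% in size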
Target sequence (B2RXH2 1-337 limits assumed): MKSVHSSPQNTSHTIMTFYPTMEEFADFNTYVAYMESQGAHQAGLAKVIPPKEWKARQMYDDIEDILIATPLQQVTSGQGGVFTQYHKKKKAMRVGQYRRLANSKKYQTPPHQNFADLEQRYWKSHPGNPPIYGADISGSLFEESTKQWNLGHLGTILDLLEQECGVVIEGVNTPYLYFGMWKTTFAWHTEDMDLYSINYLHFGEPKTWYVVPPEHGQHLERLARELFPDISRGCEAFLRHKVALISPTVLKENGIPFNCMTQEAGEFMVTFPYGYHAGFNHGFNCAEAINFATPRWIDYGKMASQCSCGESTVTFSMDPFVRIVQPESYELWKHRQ
* = called active by the depositor; ? = inconclusive; · = not tested or not shown; [ ] = another dose, or the depositor's remark. Sampled rows, rich in hits. Any-hit rate of the full collection: about 9.9%. Unless noted, calls come from the whole dose curve; as a rule, active = well fitted inhibition curve with a large enough effect (not every such curve was filed as active); inconclusive = small, poorly fitted or top-dose-only effect, or another doubt; inactive = no such curve, though single readings can be large or run the other way. Unless noted, % is set by controls: 0 for no effect and ±100 for the full control effect; potency is the fitted concentration of half-maximal effect.

SMILES	HPGD inh	Tau ThT inhib	Tau fluor counter	Tau fibril FP	ALDH1A1 inh	KDM4E inh
CCCNC(=O)COc1ccc(S(=O)(=O)Nc2ccc(C)cc2)cc1	1.0%	-7.3%	-10.0%	-0.9%	4.8%	-8.3%
CCN1CCN(c2cc(C)c3cc(NC(=S)N(CC)CC)ccc3n2)CC1	·	?	?	6.4%	-3.7%	?
Cc1ccc(O)c(-c2n[nH]c3c2C(c2ccc(F)cc2)N(Cc2ccco2)C3=O)c1 (centres undefined)	·	?	14.1µM*[quencher]	4.0%	·	·
COc1ccc(CC(=O)Nc2nc3ccc(F)cc3s2)cc1S(=O)(=O)N1CCOCC1	-5.6%	-12.1%	-21.8%	-3.4%	20µM*	-3.8%
Oc1[nH]c2ccc(Br)cc2c1N=NC(=S)NCC1CCCO1 (centres undefined)	·	15.8µM*	14.1µM*[quencher]	5.9%	·	1.3%
NC(=O)CC(NC(=O)c1ccccc1)c1ccc(NCc2ccccc2)c([N+](=O)[O-])c1 (centres undefined)	·	12.6µM*	-27.6%	-3.0%	·	1.9%
CC1CCc2c(sc(NC(=O)Cc3ccccc3)c2C(=O)Nc2ccc(Cl)cc2)C1 (centres undefined)	·	4.3%	-4.4%	-2.1%	·	·
CC1CCN(c2oc(/C=C/c3ccc(F)cc3)nc2C#N)CC1	·	?	?	10.4%	·	·
COc1ccccc1Oc1nc2c(c(=O)n(Cc3ccccc3F)c(=O)n2C)n1C	14.1µM*	?	?	6.4%	8.91µM*	-21.8%
Cn1c(SCC(=O)OC2CCCCC2)nnc1-c1ccco1	-13.5%	5.5%	2.3%	-2.1%	?	-2.4%
CSc1ccc(S(=O)(=O)NCc2ccccc2Cl)cc1	22.4µM*	-4.4%	-15.8%	0.0%	?	5.2%
NC(=O)C(=O)NCCCN1CCOCC1	·	-11.7%	12.6%[2.34 µM]	5.3%	-2.5%	-6.5%
CCc1nnc(NC(=O)c2ccc(S(=O)(=O)N(CC)Cc3ccccc3)cc2)o1	·	?	?	8.5%	17.8µM*	-17.8%
CCOc1ncccc1C(=O)OCC(=O)c1ccc(Cl)s1	20µM*	-0.4%	-6.5%	1.4%	?	-25.3%
COc1ccc(C(=O)OC2CCN(c3ncc(C(F)(F)F)cc3Cl)CC2)cc1	-16.3%	?	-12.7%	-13.8%	2.0%	-8.6%
CCOc1ccc(N(CC(=O)NN=C2CCCC2)S(C)(=O)=O)cc1	·	2.5%	-0.8%	0.8%	6.2%	27.1%
COC(=O)[C@@H](O)CC[C@@H](C)Cc1c(OC)c(OC)c(C)c(OC)c1OC	-6.2%	-7.5%	-5.3%	-2.9%	11.9%	5.6%
COc1ccccc1CNCCCCCCNCCCCCCCCNCCCCCCNCc1ccccc1OC	7.4%	?	-6.4%	-1.5%	5.2%	-1.3%
NC(=S)Nc1cccc2cnccc12	-2.9%	-9.5%	2.3%	1.1%	13.0%	-2.7%
Nc1c(C(=O)N2CCCCC2)sc(=S)n1-c1ccccc1	3.16µM*	?	-17.6%	?	1.41µM*	?
Cc1ccccc1Cn1c(CN2CCC(C(=O)NCCN(C)C)CC2)cc2ccccc21	·	-10.3%	-10.2%	1.4%	·	·
Cc1ccc(C(=O)CN2CCC(NC(=O)C3CCCCC3)CC2)cc1	-9.9%	-19.5%	-8.6%	-11.1%	14.1µM*	3.9%
Nc1ncnc2c1ncn2Cc1ccccc1	·	-5.7%	-8.6%	-5.0%	8.9%	-4.2%
CC(C)CCN1C(=O)c2ccc(C(=O)NCc3ccco3)cc2C1=O	-16.0%	-8.3%	-15.7%	0.6%	11.2µM*	7.9%
COc1ccc(OC)c(C2CC(c3c(-c4ccccc4)c4cc(Cl)ccc4[nH]c3=O)=NN2S(C)(=O)=O)c1 (centres undefined)	-14.9%	-5.8%	?	-11.8%	?	?
SMILES	HPGD inh	Tau ThT inhib	Tau fluor counter	Tau fibril FP	ALDH1A1 inh	KDM4E inh
Nc1nc(N)c(C=Nc2ccc(Br)cc2)c(Nc2ccc(Br)cc2)n1	·	28.2µM*	10µM*[quencher]	?	5.5%	-2.8%
Cc1ccc(CNC(=O)c2ccc(Cn3c(=O)c4ccccc4n(CC(=O)Nc4ccc(C)cc4C)c3=O)cc2)cc1	·	1.9%	-8.7%	?	·	·
O=[N+]([O-])c1cc(C(F)(F)F)cc([N+](=O)[O-])c1NCCNC(=S)Nc1cccc(F)c1	·	?	8.91µM*[quencher]	-7.3%	?	-5.9%
CCCCOc1ccc2c(c1)C(=O)c1cc(O)ccc1-2	·	11.2µM*	14.1µM*[quencher]	?	39.8µM*	-16.2%
O=C(CN1CCOCC1)Nc1cc(C(F)(F)F)ccc1Cl	·	2.3%	0.6%	6.8%	14.2%	-3.7%
COc1ccc(Nc2ncccc2C(=O)NCc2ccccc2)cc1	-8.7%	-17.2%	?	?	-5.6%	-4.0%
N#Cc1nc(-c2ccccc2)oc1NCC1CCCO1 (centres undefined)	?	6.8%	3.0%	1.0%	?	?
CN(Cc1ccco1)c1cc(-c2ccoc2)ncn1	·	·	·	·	25.1µM*	·
O=C(Nc1cccc(F)c1)N1CCC2(CCNCC2)CC1	1.9%	·	·	·	?	·
CC(C)CC(OC(=O)c1nsc(Cl)c1Cl)C(=O)NCc1cccs1 (centres undefined)	5.01µM*	-1.3%	-3.1%	5.0%	?	3.5%
Cc1ccc(C(NC(=O)NCCCN2CCOCC2)=C(Cl)Cl)cc1F	-14.3%	-16.5%	-9.2%	-2.3%	0.398µM*	-6.2%
O=C(Cn1nc(-c2ccccc2)c2c(c1=O)CCCC2)Nc1ccc(F)c(Cl)c1	·	-17.0%	?	?	·	·
O=C(NCc1ccccc1)c1ccc2c(c1)C(=O)N(Cc1ccncc1)C2=O	-8.9%	1.2%	-7.8%	-11.9%	?	8.6%
COc1ccccc1N1C(=O)S/C(=C\c2cc(C)n(C)c2C)C1=O	·	-2.3%	-27.4%	6.0%	14.1µM*	?
COc1ccc2oc(=O)c(C(=O)C[n+]3cccc(C)c3)cc2c1	·	7.6%	2.4%	-6.1%	14.1µM*	1.0%
CNC(=O)C1CCC(Cn2c(=O)c3sccc3n(CC(=O)N3CCCC(C)C3)c2=O)CC1 (centres undefined)	·	-1.0%	5.0%	1.6%	·	·
COc1ccc(C2=NO[C@@H]3C(=O)N(c4cccc(C)c4C)C(=O)[C@H]23)cc1OC	0.0%	-0.8%	-5.1%	0.6%	4.8%	4.9%
COc1ccc2[nH]cc(CCNC(C)=O)c2c1	?	2.5%	-1.3%	-12.2%	-2.3%	?
O=C(COCc1cc(-c2ccc3c(c2)OCO3)on1)NCc1ccccc1Cl	·	?	-19.2%	5.7%	·	·
O=C(NCCc1ccc(F)cc1)C(=O)NCC(c1cccs1)S(=O)(=O)c1ccccc1 (centres undefined)	·	3.6%	-8.5%	-14.2%	·	·
COc1ccc(NC(=S)NNC(=O)C2CC2c2ccc(C)cc2)cc1 (centres undefined)	-25.3%	-7.3%	-7.2%	12.3%	2.51µM*	1.8%
COc1cc2c(cc1OC)C(Cc1ccc(O)cc1)NCC2 (centres undefined)	-3.7%	-1.3%	-0.5%	8.7%	-3.8%	6.8%
